Experimental data from ChEMBL document CHEMBL4296182, “CO-ADD screening of NIH NCI Diversity Set V”.

What follows are compounds tested on Acinetobacter baumannii (assay: Antibacterial activity against Acinetobacter baumannii ATCC 19606 (CO-ADD:GN_034); MIC in CAMBH media using NBS plates, by Resazurin F(560/590)). Details: Concentration 20 uM, ASSAY_TEST Inhibition of Bacterial Growth, detection method Resazurin, Fluorescence (ex560/em590), MEDIA CAMHB, plate type 384well, CORNING #3640, time 18 hr.
Type: functional

**Q.** Which Inhibition does the source give for `CN(C)c1ccc2c(c1)Sc1cc(N(C)C)ccc1N2C(=O)c1ccccc1` here?
**A.** The Inhibition was 0.08%.

**Q.** How did the Inhibition turn out when `O=C(CC1(O)CCCCC1)OC1CCCC1` was run?
**A.** The Inhibition was 3.29%.

**Q.** Which Inhibition does the source give for `COc1cc2c(cc1OC)C(/C=C/c1ccco1)=NCC2.O=S(=O)(O)O` here?
**A.** The Inhibition was 13.38%.

**Q.** How did the Inhibition turn out when `Nc1c(Cl)ncnc1NCCO` was run?
**A.** Its Inhibition is -7.14%.

**Q.** Which Inhibition does the source give for `O=[N+]([O-])c1c(N2CCN(CCO)CC2)nc2ccccn12` here?
**A.** Its Inhibition is -8.14%.

**Q.** With `O=S1(=O)CSCS(=O)(=O)C1` as the compound, how does the Inhibition read?
**A.** Its Inhibition is -2.62%.

**Q.** Which Inhibition does the source give for `O=c1[nH]c2c(cnn2-c2ccc(Cl)cc2)c(=O)n1-c1cccc(Cl)c1` here?
**A.** The Inhibition was 6.48%.

**Q.** `CC(C)n1cnc2c(S)ncnc21` was tested. Which Inhibition did it give?
**A.** Its Inhibition is -16.92%.

**Q.** With `O=[N+]([O-])c1ccc(/C=C\c2ccncc2)cc1` as the compound, how does the Inhibition read?
**A.** Its Inhibition is 17.7%.

**Q.** Which Inhibition does the source give for `c1ccc(-c2nc[nH]c2-c2ccccc2)cc1` here?
**A.** Its Inhibition is -13.75%.

**Q.** How did the Inhibition turn out when `O=C(Nc1cccc([N+](=O)[O-])c1)c1cc2ccccc2cc1O` was run?
**A.** Its Inhibition is -9.44%.

**Q.** With `CC(C)NCC1CCc2cc(CO)c([N+](=O)[O-])cc2N1` (stereo not drawn) [OXAMNIQUINE] as the compound, how does the Inhibition read?
**A.** Its Inhibition is -13.41%.

**Q.** Which Inhibition does the source give for `COc1ccc2c(=O)cc(-c3cccnc3)oc2c1OC` here?
**A.** The Inhibition was 8.21%.

**Q.** Which Inhibition does the source give for `COc1ccc(NC2=CC(=S)NC(C)(C)C2)cc1` here?
**A.** The Inhibition was -15.84%.

**Q.** With `C=CCNC(=O)C1COc2ccccc2O1` (stereo not drawn) as the compound, how does the Inhibition read?
**A.** The Inhibition was -14.67%.

**Q.** Which Inhibition does the source give for `NC(=O)c1ccccc1OCC(=O)Nc1ccc(Cl)c(Cl)c1` here?
**A.** Its Inhibition is -16.17%.

**Q.** `CCCCCCCCCCC(C(=O)O)C1(C(=O)O)CCC(=O)O1` (stereo not drawn) was tested. Which Inhibition did it give?
**A.** The Inhibition was 10.41%.

**Q.** For `CCCN(CCC)CC(=O)N1CC(=O)Nc2ccccc21`, which Inhibition is on record?
**A.** The Inhibition was -3.41%.

**Q.** For `CC(=O)Nc1ccc(S(=O)(=O)N=S(C)C)cc1`, which Inhibition is on record?
**A.** Its Inhibition is 5.41%.

**Q.** `CCN(CC)CCNC(=O)C(Cl)=C1C(Cl)=C(Cl)C(Cl)=C1Cl` was tested. Which Inhibition did it give?
**A.** The Inhibition was 6.92%.

**Q.** For `Nc1ccc(/N=N/c2ccc(O)cc2)c(N)n1`, which Inhibition is on record?
**A.** Its Inhibition is -10.7%.

**Q.** `COC(=O)C1(C)Cc2cc(OC(C)=O)c(OC(C)=O)cc2N1` (stereo not drawn) was tested. Which Inhibition did it give?
**A.** The Inhibition was 0.02%.

**Q.** Which Inhibition does the source give for `O=C(OCC(O)COC(=O)c1cccnc1)c1cccnc1` here?
**A.** Its Inhibition is 10.73%.

**Q.** For `Sc1cnnc2ccccc12`, which Inhibition is on record?
**A.** The Inhibition was -12.95%.

**Q.** Which Inhibition does the source give for `O=C(OCC1CCC=CO1)C1CCC=CO1` (stereo not drawn) here?
**A.** The Inhibition was -10.56%.

**Q.** For `O=C(O)c1ccc(N2CCCCC2)cc1O`, which Inhibition is on record?
**A.** Its Inhibition is -7.54%.

**Q.** For `CN1C=C/C(=C/[N+](=O)[O-])N(C)C1=O`, which Inhibition is on record?
**A.** The Inhibition was -6.18%.

**Q.** For `CC1CC=C(O)C12OCC(C)(C)CO2` (stereo not drawn), which Inhibition is on record?
**A.** Its Inhibition is -6.5%.

**Q.** Which Inhibition does the source give for `Cn1ncc2c(Nc3ccc(O)cc3)nc(Cl)nc21` here?
**A.** Its Inhibition is 8.39%.

**Q.** `CC(C)C(=O)Nc1cccnc1` was tested. Which Inhibition did it give?
**A.** The Inhibition was -12.43%.

**Q.** Which Inhibition does the source give for `Br.CN(C)c1n/c(=N/Cc2ccco2)ss1` here?
**A.** Its Inhibition is 6%.

**Q.** For `CCC1(C(=O)OC)CCc2c(cc(OC)c3ccccc23)C1=O` (stereo not drawn), which Inhibition is on record?
**A.** Its Inhibition is -17.62%.

**Q.** `Nc1n[nH]c(Nc2ccccc2)n1` was tested. Which Inhibition did it give?
**A.** The Inhibition was 2.24%.

**Q.** Which Inhibition does the source give for `Oc1ncnc(CN2CCCCC2)c1O` here?
**A.** Its Inhibition is 1.82%.

**Q.** Which Inhibition does the source give for `CC1CCC(C(C)C)C(NC(=O)c2ccncc2)C1` (stereo not drawn) here?
**A.** The Inhibition was -17.65%.

**Q.** How did the Inhibition turn out when `Oc1cc(-c2ccc(Cl)cc2)nc2ccccc12` was run?
**A.** The Inhibition was 13%.

**Q.** Which Inhibition does the source give for `CC(=O)O.N=c1ccn2c(n1)OC1C(O)C(CO)OC12` (stereo not drawn) here?
**A.** The Inhibition was -10.07%.

**Q.** How did the Inhibition turn out when `CCOC(=O)C(C)c1c(C(=O)c2ccc(C)nc2)c2ccccc2n1C` (stereo not drawn) was run?
**A.** Its Inhibition is 9.14%.

**Q.** Which Inhibition does the source give for `O=C(Nc1cccc(-c2ccccc2)c1)N1CCN(C(=O)Nc2cccc(-c3ccccc3)c2)CC1` here?
**A.** The Inhibition was -7.47%.

The compounds below were run on Escherichia coli (assay: Antibacterial activity against Escherichia coli ATCC 25922 (CO-ADD:GN_001); MIC in CAMBH media using NBS plates, by Resazurin F(560/590)). Details: Concentration 20 uM, ASSAY_TEST Inhibition of Bacterial Growth, detection method Resazurin, Fluorescence (ex560/em590), MEDIA CAMHB, plate type 384well, CORNING #3640, time 18 hr.
Type: functional

**Q.** For `CN(C)c1ccc2c(c1)Sc1cc(N(C)C)ccc1N2C(=O)c1ccccc1`, which Inhibition is on record?
**A.** The Inhibition was 1.67%.

**Q.** Which Inhibition does the source give for `O=C(CC1(O)CCCCC1)OC1CCCC1` here?
**A.** Its Inhibition is -15.82%.

**Q.** `COc1cc2c(cc1OC)C(/C=C/c1ccco1)=NCC2.O=S(=O)(O)O` was tested. Which Inhibition did it give?
**A.** Its Inhibition is 7.22%.

**Q.** With `Nc1c(Cl)ncnc1NCCO` as the compound, how does the Inhibition read?
**A.** Its Inhibition is 3.3%.

**Q.** With `O=[N+]([O-])c1c(N2CCN(CCO)CC2)nc2ccccn12` as the compound, how does the Inhibition read?
**A.** The Inhibition was 6.29%.

**Q.** For `O=S1(=O)CSCS(=O)(=O)C1`, which Inhibition is on record?
**A.** Its Inhibition is -18.14%.

**Q.** How did the Inhibition turn out when `O=c1[nH]c2c(cnn2-c2ccc(Cl)cc2)c(=O)n1-c1cccc(Cl)c1` was run?
**A.** Its Inhibition is -10.38%.

**Q.** `CC(C)n1cnc2c(S)ncnc21` was tested. Which Inhibition did it give?
**A.** Its Inhibition is 12.98%.

**Q.** For `O=[N+]([O-])c1ccc(/C=C\c2ccncc2)cc1`, which Inhibition is on record?
**A.** The Inhibition was -9.25%.

**Q.** For `c1ccc(-c2nc[nH]c2-c2ccccc2)cc1`, which Inhibition is on record?
**A.** The Inhibition was 11.94%.

**Q.** `O=C(Nc1cccc([N+](=O)[O-])c1)c1cc2ccccc2cc1O` was tested. Which Inhibition did it give?
**A.** The Inhibition was 23.78%.

**Q.** `CC(C)NCC1CCc2cc(CO)c([N+](=O)[O-])cc2N1` (stereo not drawn) [OXAMNIQUINE] was tested. Which Inhibition did it give?
**A.** Its Inhibition is 4.95%.

**Q.** Which Inhibition does the source give for `COc1ccc2c(=O)cc(-c3cccnc3)oc2c1OC` here?
**A.** The Inhibition was 2.42%.

**Q.** How did the Inhibition turn out when `COc1ccc(NC2=CC(=S)NC(C)(C)C2)cc1` was run?
**A.** Its Inhibition is 12.98%.

**Q.** With `C=CCNC(=O)C1COc2ccccc2O1` (stereo not drawn) as the compound, how does the Inhibition read?
**A.** Its Inhibition is 0.51%.

**Q.** `NC(=O)c1ccccc1OCC(=O)Nc1ccc(Cl)c(Cl)c1` was tested. Which Inhibition did it give?
**A.** Its Inhibition is 19.19%.

**Q.** `CCCCCCCCCCC(C(=O)O)C1(C(=O)O)CCC(=O)O1` (stereo not drawn) was tested. Which Inhibition did it give?
**A.** Its Inhibition is 4.35%.

**Q.** `CCCN(CCC)CC(=O)N1CC(=O)Nc2ccccc21` was tested. Which Inhibition did it give?
**A.** The Inhibition was -10.49%.

**Q.** For `CC(=O)Nc1ccc(S(=O)(=O)N=S(C)C)cc1`, which Inhibition is on record?
**A.** The Inhibition was 5.54%.

**Q.** `CCN(CC)CCNC(=O)C(Cl)=C1C(Cl)=C(Cl)C(Cl)=C1Cl` was tested. Which Inhibition did it give?
**A.** Its Inhibition is -4.74%.

**Q.** How did the Inhibition turn out when `Nc1ccc(/N=N/c2ccc(O)cc2)c(N)n1` was run?
**A.** The Inhibition was 0%.

**Q.** Which Inhibition does the source give for `COC(=O)C1(C)Cc2cc(OC(C)=O)c(OC(C)=O)cc2N1` (stereo not drawn) here?
**A.** Its Inhibition is 8.98%.

**Q.** How did the Inhibition turn out when `O=C(OCC(O)COC(=O)c1cccnc1)c1cccnc1` was run?
**A.** Its Inhibition is 2.79%.

**Q.** For `Sc1cnnc2ccccc12`, which Inhibition is on record?
**A.** Its Inhibition is -15.13%.

**Q.** With `O=C(OCC1CCC=CO1)C1CCC=CO1` (stereo not drawn) as the compound, how does the Inhibition read?
**A.** The Inhibition was 3.07%.

**Q.** Which Inhibition does the source give for `O=C(O)c1ccc(N2CCCCC2)cc1O` here?
**A.** Its Inhibition is 7.11%.

**Q.** How did the Inhibition turn out when `CN1C=C/C(=C/[N+](=O)[O-])N(C)C1=O` was run?
**A.** The Inhibition was 4.71%.

**Q.** `CC1CC=C(O)C12OCC(C)(C)CO2` (stereo not drawn) was tested. Which Inhibition did it give?
**A.** Its Inhibition is 5.59%.

**Q.** With `Cn1ncc2c(Nc3ccc(O)cc3)nc(Cl)nc21` as the compound, how does the Inhibition read?
**A.** Its Inhibition is 3.23%.

**Q.** `CC(C)C(=O)Nc1cccnc1` was tested. Which Inhibition did it give?
**A.** The Inhibition was 9.68%.

**Q.** `Br.CN(C)c1n/c(=N/Cc2ccco2)ss1` was tested. Which Inhibition did it give?
**A.** Its Inhibition is 7.56%.

**Q.** Which Inhibition does the source give for `CCC1(C(=O)OC)CCc2c(cc(OC)c3ccccc23)C1=O` (stereo not drawn) here?
**A.** Its Inhibition is 8.82%.

**Q.** Which Inhibition does the source give for `Nc1n[nH]c(Nc2ccccc2)n1` here?
**A.** Its Inhibition is 12.19%.

**Q.** With `Oc1ncnc(CN2CCCCC2)c1O` as the compound, how does the Inhibition read?
**A.** Its Inhibition is 7.79%.

**Q.** With `CC1CCC(C(C)C)C(NC(=O)c2ccncc2)C1` (stereo not drawn) as the compound, how does the Inhibition read?
**A.** Its Inhibition is 6.28%.

**Q.** How did the Inhibition turn out when `Oc1cc(-c2ccc(Cl)cc2)nc2ccccc12` was run?
**A.** The Inhibition was -1.34%.

**Q.** With `CC(=O)O.N=c1ccn2c(n1)OC1C(O)C(CO)OC12` (stereo not drawn) as the compound, how does the Inhibition read?
**A.** Its Inhibition is 8.11%.

**Q.** With `CCOC(=O)C(C)c1c(C(=O)c2ccc(C)nc2)c2ccccc2n1C` (stereo not drawn) as the compound, how does the Inhibition read?
**A.** Its Inhibition is -0.3%.

**Q.** Which Inhibition does the source give for `O=C(Nc1cccc(-c2ccccc2)c1)N1CCN(C(=O)Nc2cccc(-c3ccccc3)c2)CC1` here?
**A.** Its Inhibition is 7.55%.
